# The campaign covered roughly 400,000 compounds. About 2,100 (0.53%) were called active. Not shown: some 14% with an inconclusive outcome. The rule behind the calls is not given here. Only a selection was taken, and actives are over-represented in it overall.
# Molecular target: Ataxin-2 (Homo sapiens) (UniProt Q99700)
# Assay: qHTS for Inhibitors of ATXN expression.
# Type: functional
# Chain of Ataxin-2 (Homo sapiens) (Q99700 whole entry): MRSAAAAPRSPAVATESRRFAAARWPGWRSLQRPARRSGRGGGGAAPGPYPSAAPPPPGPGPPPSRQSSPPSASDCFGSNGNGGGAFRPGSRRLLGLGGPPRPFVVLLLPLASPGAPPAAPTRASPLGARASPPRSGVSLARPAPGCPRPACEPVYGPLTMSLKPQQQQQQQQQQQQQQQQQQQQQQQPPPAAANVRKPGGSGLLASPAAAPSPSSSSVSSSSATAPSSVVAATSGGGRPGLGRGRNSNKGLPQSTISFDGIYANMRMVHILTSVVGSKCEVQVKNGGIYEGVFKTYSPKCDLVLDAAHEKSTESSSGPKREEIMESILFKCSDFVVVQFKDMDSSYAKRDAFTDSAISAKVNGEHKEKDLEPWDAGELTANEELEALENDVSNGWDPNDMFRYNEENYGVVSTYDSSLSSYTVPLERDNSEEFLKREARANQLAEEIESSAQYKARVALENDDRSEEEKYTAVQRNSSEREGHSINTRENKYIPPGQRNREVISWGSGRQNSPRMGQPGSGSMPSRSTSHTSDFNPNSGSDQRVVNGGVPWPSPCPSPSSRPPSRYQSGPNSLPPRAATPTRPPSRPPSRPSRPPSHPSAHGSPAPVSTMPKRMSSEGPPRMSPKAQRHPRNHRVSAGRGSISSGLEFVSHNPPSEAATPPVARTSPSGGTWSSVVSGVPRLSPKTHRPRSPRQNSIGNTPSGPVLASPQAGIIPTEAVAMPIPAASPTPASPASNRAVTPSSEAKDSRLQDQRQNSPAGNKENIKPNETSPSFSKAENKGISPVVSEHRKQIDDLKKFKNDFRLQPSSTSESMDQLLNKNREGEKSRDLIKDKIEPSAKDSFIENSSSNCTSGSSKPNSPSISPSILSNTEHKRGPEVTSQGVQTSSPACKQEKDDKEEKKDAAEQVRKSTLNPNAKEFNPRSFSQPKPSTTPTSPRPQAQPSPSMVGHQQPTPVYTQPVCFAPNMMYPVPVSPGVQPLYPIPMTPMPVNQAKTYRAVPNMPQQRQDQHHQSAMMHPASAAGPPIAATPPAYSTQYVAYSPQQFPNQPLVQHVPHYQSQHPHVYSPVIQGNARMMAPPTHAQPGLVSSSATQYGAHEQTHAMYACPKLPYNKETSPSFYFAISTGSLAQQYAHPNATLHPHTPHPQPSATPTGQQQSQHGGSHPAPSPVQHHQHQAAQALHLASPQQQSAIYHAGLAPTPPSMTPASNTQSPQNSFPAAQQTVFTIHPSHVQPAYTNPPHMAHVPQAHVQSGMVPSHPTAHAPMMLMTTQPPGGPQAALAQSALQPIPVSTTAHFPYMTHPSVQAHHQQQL
row,Compound,Potency
1,O=C(c1cnn(C(=O)c2ccco2)c1)c1ccccc1O,inactive
2,CCCn1nc(NC(=O)C(C)C)c2cc3cc(OC)ccc3nc21,inactive
3,Cc1ccsc1C(=O)N1CCN(c2ccccn2)CC1,inactive
4,CSc1nc(O)c(C(c2ccc(C)cc2)c2c(O)nc(SC)nc2O)c(O)n1,inactive
5,COCCCn1c(N)c(-c2nc3ccccc3n2C)c2nc3ccccc3nc21,inactive
6,CCCCN1CC(c2nc3ccccc3n2CCCCOc2ccc(C)c(C)c2)CC1=O (configuration not stated),39.8 µM (active)
7,N#Cc1cc(-c2ccccc2)[nH]c1-c1nccc2ccccc12,inactive
8,CCOC(=O)c1cc2c(=O)n3ccccc3nc2n(Cc2ccco2)/c1=N\C(=O)c1cccc(F)c1,inactive
9,CC1C(=O)N2CCCc3cc(NC(=O)CC(C)(C)C)cc1c32 (configuration not stated),inactive
10,COc1ccc(C2CC(c3cccc(Cl)c3)=NN2c2ccc(S(N)(=O)=O)cc2)cc1 (configuration not stated),inactive
11,O=c1cc(N2CCCCC2)c(-c2ccccc2)nn1Cc1ccccc1,inactive
12,O=C1CCC[C@@H]2C[C@@]3(C[C@@H]4CCN1[C@H]24)Nc1cc(Cl)c(Cl)cc1N=C3NCc1ccccc1,35.5 µM (active)
13,COc1ccc(-c2csc(NC(=O)c3c(C)noc3C)n2)cc1OC,inactive
14,O=C(/C=C/c1cc(Br)ccc1O)c1ccco1,39.8 µM (active)
15,COCCCNC(=O)c1cc2c(=O)n3cccc(C)c3nc2n(C(C)C)c1=N,inactive
16,COc1ccc(OC)c(/C=C2\Oc3cc(OCC(=O)N4CCC(C(=O)O)CC4)ccc3C2=O)c1,inactive
17,Nc1cccc2c1C(=O)N(C(=O)c1cccc(S(=O)(=O)N3CCCC3)c1)C2=O,inactive
18,CCn1c(SCc2ccc(F)cc2)nc2c(c1=O)SCC2,inactive
19,COc1cc(C(=O)NCCNc2nc3ccc(C)cc3cc2C#N)cc(OC)c1OC,inactive
20,Cc1cc(-n2c(=O)c(C#N)cc3c(=O)n4ccccc4nc32)no1,inactive
21,Cc1ccc(C2=NN(C(=O)CCl)C(c3cccs3)C2)o1 (configuration not stated),9.47 µM (active)

row,Compound,Potency
1,CCOc1ccc(/C=C/C2=Cc3c(sc(NC(=O)CSc4n[nH]c(N)n4)c3C#N)C(C)(C)C2)cc1,39.8 µM (active)
2,N=C(NOC(=O)c1ccccc1)C(Cc1ccccc1)C(=O)NOC(=O)c1ccccc1 (configuration not stated),39.8 µM (active)
3,COc1ccccc1N1CCN(C(=O)Cn2ncc3c2-c2cc(C)ccc2OC3)CC1,22.4 µM (active)
4,C[C@H](CO)N1C[C@H](C)[C@@H](CN(C)C(=O)Nc2ccc3c(c2)OCO3)Oc2c(NC(=O)Nc3ccc(C(F)(F)F)cc3)cccc2C1=O,22.4 µM (active)
5,C#CC(=O)N(c1ccc(OC)c(OC)c1)C(C(=O)NC1CCCC1)c1cccs1 (configuration not stated),25.1 µM (active)
6,COC(=O)C(C)N=C(S)N1CCN(c2c(F)cc3c(=O)c(C(=O)O)cn(C4CC4)c3c2OC)CC1C (configuration not stated),inactive
7,CCc1cc2c(-c3ccccc3)cc(=O)oc2cc1OC(=O)c1cccs1,inactive
8,COc1cc(/C=C/C(=O)OCC(=O)Nc2ccc([N+](=O)[O-])cc2)ccc1O,inactive
9,COc1ccc(NC(=O)c2oc3ccccc3c2NC(=O)COc2ccccc2OC)c(OC)c1,35.5 µM (active)
10,O=C(CCl)N1CCN(S(=O)(=O)c2ccc3c(c2)CCC3)CC1,8.91 µM (active)
11,Cc1ccc(S(=O)(=O)NCCNc2ccc(Br)c(C)c2)cc1,inactive
12,CN1C(=O)c2cccc3c(N)ccc(c23)C1=O,inactive
13,N#C/C(=C\c1ccc(N2CCOCC2)o1)C(=O)NCCc1ccccc1,inactive
14,CCN1C(=O)/C(=C2/Sc3ccccc3N2CC)S/C1=N\c1nc[nH]n1,inactive
15,Cc1cccc(NC(=O)CSc2nc3ccc(NC(=O)c4ccco4)cc3s2)c1,39.8 µM (active)
16,O=C(CNC(=S)N(CCCN1CCOCC1)Cc1cccs1)NCc1ccccc1,inactive
17,COC(C(=O)N/N=C(\C)CC(=O)Nc1ccc(N(C)C)cc1)c1ccccc1 (configuration not stated),31.6 µM (active)
18,Cc1ccc(Sc2nc3ccc(C)cn3c(=O)c2/C=N/O)cc1,inactive
19,COc1cc(/C=N/NC(=O)C(=O)NCc2ccco2)ccc1O,inactive
20,Cc1ccc2[nH]c3ccccc3c(=O)c2c1,inactive
21,O=C1OCCN1C(=O)[C@H]1[C@H](c2ccc(Cl)cc2)C(c2ccc(F)cc2)=NN1c1ccccc1,inactive

row,Compound,Potency
1,CC(C)=CCC/C(C)=C/CNC(=O)C[C@H]1C[C@H](C(=O)N2CCOCC2)[C@@]2(C)c3[nH]c4cc(-c5ccco5)ccc4c3CCN2C1=O,39.8 µM (active)
2,CCc1c(C)c2cc(Cl)c(O)c(CN(C)C)c2oc1=O,inactive
3,O=C(C[n+]1ccc2c(c1)nnn2-c1ccccc1)c1ccc(Cl)cc1,inactive
4,O=C(CCSc1ccc(Br)cc1)c1ccc(O)cc1,39.8 µM (active)
5,CCOC(=O)CN1C(=O)CC(c2ccc([N+](=O)[O-])cc2)C1=O (configuration not stated),inactive
6,CC1=C(C(=O)N2CCCC(C(=O)c3cccc(C(F)(F)F)c3)C2)OCCO1 (configuration not stated),inactive
7,Nc1cccc2c1C(=O)N(c1ccccc1)C2=O,inactive
8,CC(C)(C)SCCNS(=O)(=O)c1ccc(C#N)cc1,inactive
9,CN(C(=O)c1cccc(NC(=O)Cc2ccc(NC(=O)C3CCCN(C(=O)CCc4ccccc4)C3)cc2)c1)C1CCCCC1 (configuration not stated),17.8 µM (active)
10,Cc1ccc(CNC(=O)C2CCN(c3nnc(N4CCCC4=O)s3)CC2)cc1,inactive
11,CC(=O)NC1C(=O)N(CCN2CCOCC2)c2ccc(C)cc21 (configuration not stated),inactive
12,CCCc1ccc(S(=O)(=O)N2CCC(c3nnc(-c4cccc(C)c4)o3)CC2)cc1,8.91 µM (active)
13,CCCCc1ccc(NC(=O)CSc2nc(=O)n(CCN(CC)CC)c3c2CCCC3)cc1,39.8 µM (active)
14,COc1ccc(N2C(c3ccsc3)=Cc3cc4c(cc3C2c2c[nH]c3ccccc23)OCO4)cc1 (configuration not stated),28.2 µM (active)
15,c1cnn2c(-c3ccc4c(c3)CCO4)cnc2c1,inactive
16,CCOc1ccc(NC(S)=Nc2cccnc2)cc1,inactive
17,O=C(Cc1cccs1)Nc1ccc(F)c(S(=O)(=O)N2CCOCC2)c1,inactive
18,COc1ccc(-n2cc(-c3ccccc3)c3c(NCCCN4CCOCC4)ncnc32)cc1,inactive
19,CCC(C(=O)Nc1cc(OC)cc(OC)c1)n1nc(-c2ccc(C)c(C)c2)ccc1=O (configuration not stated),25.1 µM (active)
20,Cc1sc(NC(=O)c2ccccc2)c(C(c2ccc(Cl)cc2)N2CCN(CCO)CC2)c1C (configuration not stated),28.2 µM (active)
